Experimental data as given in the supplement of paper PMC10849652.
Of roughly 7,900 targets only a part is listed; those with a hit were picked by preference. About 0.6% of all pairs of compound and target were hits.

What was measured:
Assay in all cases: log2 fold change, soluble protein after heating vs DMSO (PISA); higher = thermal stabilisation; K562 cells, 10 uM, 30 min; active = over 0.2 and 3.5 SD of the protein, either way, in both replicates (recomputed)
[1] = compound: CS(=O)(=O)c1ccc(-c2cnc(N)c(C(=O)Nc3ccccc3)n2)cc1
Outline: (§1)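 K562 cells (2×10^6 cells/mL) were treated with 10 μM compound for 30 min, and aliquots were heated for 3 min over 48°C-58°C. Pooled aliquots were extracted in PBS with 0.5% NP-40 at 4°C, and the supernatant after 21,000xg for 90 min was measured by TMTpro 16plex LC-MS/MS with channel sums equalised. Reported thermal stability, relative to control samples and from duplicates, is a log2 fold change.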

[2] = compound: C[C@@H](Oc1cc(-c2cnn(C3CCNCC3)c2)cnc1N)c1c(Cl)ccc(F)c1Cl [crizotinib]
Outline: as §1

[3] = compound: C[C@@H]1COCCN1C2=NC(=NC(=C2)C3(CC3)S(=O)(=O)C)C4=C5C=CNC5=CC=C4
Outline: as §1

[4] = compound: C[C@H](C1=CC=C(C=C1)C(=O)NC2=C3C=CNC3=NC=C2)N
Outline: as §1

[5] = compound: C[C@H](Nc1ncnc2nc[nH]c12)c1cc2cccc(Cl)c2c(=O)n1-c1ccccc1 [duvelisib]
Outline: as §1

[6] = compound: Cc1cc(Nc2cc(CN3CCOCC3)c3nc(C)c(Cc4ccc(Cl)cc4F)n3n2)n[nH]1 [gandotinib]
Outline: as §1

[7] = compound: Cc1cc(Nc2cc(N3CCN(C)CC3)nc(Sc3ccc(NC(=O)C4CC4)cc3)n2)n[nH]1 [tozasertib]
Outline: as §1

[8] = compound: Cc1cc(SCc2sc(-c3ccc(C(F)(F)F)cc3)nc2C)ccc1OCC(=O)O
Outline: as §1

[9] = compound: Cc1ccc(-n2nc(C(C)(C)C)cc2NC(=O)Nc2ccc(OCCN3CCOCC3)c3ccccc23)cc1 [doramapimod]
Outline: as §1

[10] = compound: Cc1ccc(C(=O)N(CCCN)[C@@H](c2nc3cc(Cl)ccc3c(=O)n2Cc2ccccc2)C(C)C)cc1 [ispinesib]
Outline: as §1

Measured: log2 fold change

IPO9 (UniProt Q96P70)
inactive: [1] -0.04 | [2] -0.031 | [3] 0.051 | [4] -0.042 | [5] 0.007 | [6] -0.146 | [7] 0.143 | [8] 0.041 | [9] 0.008 | [10] 0.062

IGFBP4 (UniProt P22692)
Sequence of UniProt P22692 (P22692 whole entry, looked up): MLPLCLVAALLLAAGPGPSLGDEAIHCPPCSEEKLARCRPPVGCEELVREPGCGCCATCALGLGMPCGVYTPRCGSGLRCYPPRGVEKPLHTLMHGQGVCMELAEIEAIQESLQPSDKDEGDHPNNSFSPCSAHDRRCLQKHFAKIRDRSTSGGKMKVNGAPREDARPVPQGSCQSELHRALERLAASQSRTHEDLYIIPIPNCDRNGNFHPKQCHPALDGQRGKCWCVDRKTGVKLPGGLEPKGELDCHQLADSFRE
inactive: [1] -0.066 | [2] 0.064 | [3] 0.022 | [4] -0.114 | [5] 0.02 | [6] -0.229 | [7] -0.021 | [8] -0.007 | [9] 0 | [10] -0.233

LMNB1 (UniProt P20700)
inactive: [1] -0.01 | [2] 0.038 | [3] 0.108 | [4] -0.172 | [5] -0.018 | [6] -0.03 | [7] 0.096 | [8] -0.022 | [9] -0.003 | [10] 0.041

MICOS13 (UniProt Q5XKP0)
Sequence of UniProt Q5XKP0 (Q5XKP0 whole entry, looked up): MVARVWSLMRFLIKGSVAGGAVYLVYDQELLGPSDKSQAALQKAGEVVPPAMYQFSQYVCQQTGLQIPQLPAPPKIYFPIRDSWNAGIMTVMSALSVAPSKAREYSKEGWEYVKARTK
inactive: [1] 0.049 | [2] -0.164 | [3] 0.156 | [4] -0.08 | [5] 0.031 | [6] -0.216 | [7] -0.047 | [8] -0.055 | [9] -0.027
active: [10] -0.257

LRBA (UniProt P50851)
inactive: [1] 0.018 | [2] -0.054 | [3] 0.037 | [4] -0.005 | [5] 0.012 | [6] -0.094 | [7] -0.006 | [8] 0.011 | [9] 0.012 | [10] -0.078

MED17 (UniProt Q9NVC6)
Sequence of UniProt Q9NVC6 (Q9NVC6 whole entry, looked up): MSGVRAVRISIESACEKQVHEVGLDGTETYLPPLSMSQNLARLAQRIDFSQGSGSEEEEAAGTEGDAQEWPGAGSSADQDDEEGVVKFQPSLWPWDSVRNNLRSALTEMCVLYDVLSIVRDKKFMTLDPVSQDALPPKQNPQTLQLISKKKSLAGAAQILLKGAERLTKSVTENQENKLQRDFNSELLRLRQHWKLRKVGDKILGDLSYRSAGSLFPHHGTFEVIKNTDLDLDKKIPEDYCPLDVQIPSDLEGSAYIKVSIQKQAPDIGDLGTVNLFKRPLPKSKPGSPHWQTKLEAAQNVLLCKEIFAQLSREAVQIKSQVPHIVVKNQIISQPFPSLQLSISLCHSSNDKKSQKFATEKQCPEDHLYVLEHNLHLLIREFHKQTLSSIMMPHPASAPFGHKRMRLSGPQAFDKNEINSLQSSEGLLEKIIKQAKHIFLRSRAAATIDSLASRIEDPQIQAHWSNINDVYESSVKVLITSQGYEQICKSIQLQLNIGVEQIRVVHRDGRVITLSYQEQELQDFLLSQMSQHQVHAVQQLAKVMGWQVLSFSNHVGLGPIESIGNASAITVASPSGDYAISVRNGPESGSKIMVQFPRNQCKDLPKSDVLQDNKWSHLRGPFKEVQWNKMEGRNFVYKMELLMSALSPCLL
inactive: [1] -0.02 | [2] -0.004 | [3] 0.028 | [4] 0.119 | [5] -0.067 | [6] 0.007 | [7] -0.042 | [8] 0.109 | [9] 0.022 | [10] -0.049

MAP3K7 (UniProt O43318)
inactive: [1] 0.093 | [2] -0.193 | [3] -0.035 | [4] 0.135 | [5] 0.08 | [6] -0.036 | [7] -0.011 | [8] 0.118 | [9] -0.001 | [10] -0.029

MARCKSL1 (UniProt P49006)
inactive: [1] 0.032 | [2] 0.09 | [3] -0.006 | [4] -0.094 | [5] 0.025 | [6] -0.006 | [7] -0.033 | [8] -0.074 | [9] -0.047 | [10] 0.071

LIAS (UniProt O43766)
inactive: [1] 0.035 | [2] 0.03 | [3] 0.039 | [4] 0.075 | [5] 0.043 | [6] 0.086 | [7] -0.015 | [8] -0.08 | [9] 0 | [10] -0.24

IRF2BPL (UniProt Q9H1B7)
inactive: [1] -0.034 | [2] 0.133 | [3] 0.249 | [4] -0.005 | [5] 0.106 | [6] -0.041 | [7] 0.034 | [8] 0.066 | [9] -0.061 | [10] -0.083

IRAK4 (UniProt Q9NWZ3)
inactive: [1] 0.034 | [2] -0.025 | [3] 0.003 | [4] 0.046 | [5] -0.01 | [6] -0.107 | [7] 0.061 | [8] 0.104 | [9] -0.047 | [10] -0.05

KDM3B (UniProt Q7LBC6)
inactive: [1] 0.045 | [2] 0.001 | [3] 0.086 | [4] -0.044 | [5] 0.015 | [6] -0.045 | [7] 0.06 | [8] 0.012 | [9] -0.077 | [10] 0.015

METTL18 (UniProt O95568)
inactive: [1] 0.003 | [2] -0.043 | [3] 0.053 | [4] -0.012 | [5] 0.004 | [6] -0.045 | [7] -0.115 | [8] 0.012 | [9] -0.001 | [10] 0.004

LARP4B (UniProt Q92615)
Sequence of UniProt Q92615 (Q92615 whole entry, looked up): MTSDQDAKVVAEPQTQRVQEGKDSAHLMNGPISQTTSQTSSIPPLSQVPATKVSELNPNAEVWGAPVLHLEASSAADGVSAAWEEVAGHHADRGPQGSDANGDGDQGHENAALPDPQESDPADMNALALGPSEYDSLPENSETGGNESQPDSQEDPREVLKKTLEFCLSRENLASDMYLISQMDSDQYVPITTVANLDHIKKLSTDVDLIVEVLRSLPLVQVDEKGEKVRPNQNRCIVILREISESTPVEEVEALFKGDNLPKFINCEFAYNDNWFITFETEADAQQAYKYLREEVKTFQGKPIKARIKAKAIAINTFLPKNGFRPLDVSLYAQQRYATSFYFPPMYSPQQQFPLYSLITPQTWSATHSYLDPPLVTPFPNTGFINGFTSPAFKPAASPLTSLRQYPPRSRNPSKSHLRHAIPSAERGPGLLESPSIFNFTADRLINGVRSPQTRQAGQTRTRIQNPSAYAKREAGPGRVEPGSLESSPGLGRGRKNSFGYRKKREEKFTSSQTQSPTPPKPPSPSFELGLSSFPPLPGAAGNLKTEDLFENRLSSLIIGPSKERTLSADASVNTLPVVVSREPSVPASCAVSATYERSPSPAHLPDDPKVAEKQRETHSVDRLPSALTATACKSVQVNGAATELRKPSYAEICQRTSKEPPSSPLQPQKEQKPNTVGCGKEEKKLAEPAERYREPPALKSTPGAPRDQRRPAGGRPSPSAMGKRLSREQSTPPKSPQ
inactive: [1] -0.066 | [2] -0.1 | [3] -0.121 | [4] 0.104 | [5] -0.029 | [6] -0.029 | [7] 0.037 | [8] 0.065 | [9] 0.048 | [10] -0.132

IPO13 (UniProt O94829)
Sequence of UniProt O94829 (O94829 whole entry, looked up): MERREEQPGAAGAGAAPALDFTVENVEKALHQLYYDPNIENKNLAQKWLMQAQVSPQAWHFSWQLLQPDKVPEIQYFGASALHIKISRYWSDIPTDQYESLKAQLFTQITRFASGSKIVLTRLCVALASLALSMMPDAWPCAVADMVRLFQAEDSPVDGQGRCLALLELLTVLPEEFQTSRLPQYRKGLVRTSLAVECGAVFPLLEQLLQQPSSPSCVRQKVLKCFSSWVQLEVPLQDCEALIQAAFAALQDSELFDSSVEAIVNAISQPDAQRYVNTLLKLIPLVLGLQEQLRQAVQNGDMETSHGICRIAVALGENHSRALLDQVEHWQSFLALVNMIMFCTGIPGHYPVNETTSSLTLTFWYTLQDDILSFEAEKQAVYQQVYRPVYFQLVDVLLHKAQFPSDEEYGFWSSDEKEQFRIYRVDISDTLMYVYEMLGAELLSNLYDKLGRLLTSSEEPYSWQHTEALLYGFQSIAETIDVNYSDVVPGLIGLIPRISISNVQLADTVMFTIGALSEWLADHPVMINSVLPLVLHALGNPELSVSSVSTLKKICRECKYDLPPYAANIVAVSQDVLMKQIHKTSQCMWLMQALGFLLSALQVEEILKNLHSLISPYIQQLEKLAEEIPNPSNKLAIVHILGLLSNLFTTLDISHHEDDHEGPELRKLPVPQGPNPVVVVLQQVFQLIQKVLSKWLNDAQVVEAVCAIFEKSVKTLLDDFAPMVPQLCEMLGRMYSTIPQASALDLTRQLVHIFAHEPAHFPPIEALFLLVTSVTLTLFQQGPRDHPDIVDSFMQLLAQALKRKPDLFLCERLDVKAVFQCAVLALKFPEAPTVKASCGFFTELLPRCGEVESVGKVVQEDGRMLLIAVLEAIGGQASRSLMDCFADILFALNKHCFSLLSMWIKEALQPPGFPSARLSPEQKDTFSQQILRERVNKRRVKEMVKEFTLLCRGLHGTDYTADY
inactive: [1] -0.042 | [2] -0.134 | [3] 0.016 | [4] -0.028 | [5] 0.04 | [6] -0.234 | [7] 0.001 | [8] 0.01 | [9] 0.023 | [10] -0.13

LEMD2 (UniProt Q8NC56)
active: [2] -0.286 | [10] -0.438
inactive: [1] -0.001 | [3] 0.084 | [4] -0.057 | [5] -0.016 | [6] -0.17 | [7] 0.008 | [8] 0.109 | [9] 0.079

MAP2K3 isoform 3 (UniProt P46734)
inactive: [1] 0.054 | [2] -0.049 | [3] -0.068 | [4] 0.043 | [5] 0.091 | [6] -0.001 | [7] 0.005 | [8] -0.007 | [9] 0.012 | [10] -0.02

KEAP1 (UniProt Q14145)
Sequence of UniProt Q14145 (Q14145 whole entry, looked up): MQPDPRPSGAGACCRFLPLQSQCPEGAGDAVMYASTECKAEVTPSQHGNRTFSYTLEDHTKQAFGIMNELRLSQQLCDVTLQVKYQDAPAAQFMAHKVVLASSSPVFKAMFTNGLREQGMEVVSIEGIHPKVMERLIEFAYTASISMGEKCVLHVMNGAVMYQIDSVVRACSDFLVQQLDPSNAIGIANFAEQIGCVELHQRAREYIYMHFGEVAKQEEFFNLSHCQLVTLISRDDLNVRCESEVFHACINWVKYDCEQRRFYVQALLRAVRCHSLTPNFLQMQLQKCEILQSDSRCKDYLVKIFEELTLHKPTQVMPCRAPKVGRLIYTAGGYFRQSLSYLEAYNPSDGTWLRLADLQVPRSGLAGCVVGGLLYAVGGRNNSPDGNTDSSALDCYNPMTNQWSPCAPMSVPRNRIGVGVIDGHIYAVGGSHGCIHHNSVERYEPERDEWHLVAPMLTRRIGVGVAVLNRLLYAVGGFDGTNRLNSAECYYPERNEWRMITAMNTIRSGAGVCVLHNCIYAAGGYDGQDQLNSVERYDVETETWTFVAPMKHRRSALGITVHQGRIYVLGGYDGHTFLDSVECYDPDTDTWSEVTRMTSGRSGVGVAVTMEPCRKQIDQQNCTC
inactive: [1] 0.011 | [2] -0.077 | [3] -0.095 | [4] 0.111 | [5] 0.008 | [6] -0.176 | [7] 0.077 | [8] 0.049 | [9] 0.089 | [10] -0.102

MAP2K2 (UniProt P36507)
inactive: [1] 0.013 | [2] -0.055 | [3] 0.069 | [4] -0.052 | [5] 0.02 | [6] -0.069 | [7] -0.041 | [8] -0.01 | [9] -0.038 | [10] -0.058

LDAH isoform 2 (UniProt Q9H6V9)
active: [2] -0.308 | [10] -0.438
inactive: [1] 0.052 | [3] 0.064 | [4] -0.035 | [5] 0.001 | [6] -0.001 | [7] -0.047 | [8] 0.204 | [9] 0.019

LAMP2 (UniProt P13473)
Sequence of UniProt P13473 (P13473 whole entry, looked up): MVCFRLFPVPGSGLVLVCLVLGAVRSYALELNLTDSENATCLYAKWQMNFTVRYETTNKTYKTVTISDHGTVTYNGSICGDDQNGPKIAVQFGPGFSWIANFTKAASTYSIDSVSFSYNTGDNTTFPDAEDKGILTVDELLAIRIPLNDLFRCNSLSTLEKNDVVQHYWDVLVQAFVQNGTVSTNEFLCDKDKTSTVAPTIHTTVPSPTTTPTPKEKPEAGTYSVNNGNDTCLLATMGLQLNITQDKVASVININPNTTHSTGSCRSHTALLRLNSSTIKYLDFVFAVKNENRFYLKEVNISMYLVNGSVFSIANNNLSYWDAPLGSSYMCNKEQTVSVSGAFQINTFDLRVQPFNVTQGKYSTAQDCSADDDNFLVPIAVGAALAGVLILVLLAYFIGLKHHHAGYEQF
inactive: [1] 0.055 | [2] 0.043 | [3] 0.006 | [4] -0.051 | [5] 0.072 | [6] -0.104 | [7] 0.015 | [8] -0.062 | [9] -0.039 | [10] -0.001

MAST4 (UniProt O15021)
inactive: [1] -0.041 | [2] -0.188 | [3] 0.064 | [4] -0.114 | [5] 0.091 | [6] -0.301 | [7] -0.03 | [8] 0.053 | [9] -0.088 | [10] 0.007

KHDRBS1 (UniProt Q07666)
inactive: [1] -0.091 | [2] -0.02 | [3] -0.06 | [4] -0.019 | [5] -0.017 | [6] 0.07 | [7] -0.015 | [8] 0.038 | [9] -0.027 | [10] 0.011

LENG8 (UniProt Q96PV6)
inactive: [1] 0.022 | [2] -0.342 | [3] 0.112 | [4] 0.107 | [5] -0.005 | [6] -0.094 | [7] -0.016 | [8] 0.055 | [9] 0.039 | [10] 0.241

LIMD1 (UniProt Q9UGP4)
inactive: [1] -0.03 | [2] 0.005 | [3] -0.007 | [4] -0.071 | [5] -0.032 | [6] 0.011 | [7] 0.039 | [8] 0.042 | [9] -0.01 | [10] 0.008

LPCAT3 (UniProt Q6P1A2)
Sequence of UniProt Q6P1A2 (Q6P1A2 whole entry, looked up): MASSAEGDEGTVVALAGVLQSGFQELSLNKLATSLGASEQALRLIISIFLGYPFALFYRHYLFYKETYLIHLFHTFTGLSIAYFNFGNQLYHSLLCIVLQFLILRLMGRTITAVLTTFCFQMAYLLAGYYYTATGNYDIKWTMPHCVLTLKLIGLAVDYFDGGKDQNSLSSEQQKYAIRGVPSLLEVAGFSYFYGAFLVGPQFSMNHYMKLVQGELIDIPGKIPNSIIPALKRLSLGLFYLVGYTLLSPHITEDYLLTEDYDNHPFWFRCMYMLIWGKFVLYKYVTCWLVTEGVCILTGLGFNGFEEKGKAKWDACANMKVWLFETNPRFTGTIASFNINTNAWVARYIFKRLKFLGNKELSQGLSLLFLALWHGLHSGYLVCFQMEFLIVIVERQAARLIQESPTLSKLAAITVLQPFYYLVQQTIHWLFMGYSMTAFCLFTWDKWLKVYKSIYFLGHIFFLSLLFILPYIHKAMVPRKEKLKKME
inactive: [1] 0.091 | [2] -0.121 | [3] 0.171 | [4] 0.006 | [5] -0.035 | [6] -0.167 | [7] -0.027 | [8] 0.027 | [9] -0.042
active: [10] -0.696

LMF2 (UniProt Q9BU23)
inactive: [1] 0.039 | [2] 0.016 | [3] -0.05 | [4] 0.053 | [5] 0.002 | [6] 0.023 | [7] 0.088 | [8] 0.023 | [9] 0.046 | [10] -0.075

IMMT isoform 2 (UniProt Q16891)
Sequence of UniProt Q16891 (Q16891 whole entry, looked up): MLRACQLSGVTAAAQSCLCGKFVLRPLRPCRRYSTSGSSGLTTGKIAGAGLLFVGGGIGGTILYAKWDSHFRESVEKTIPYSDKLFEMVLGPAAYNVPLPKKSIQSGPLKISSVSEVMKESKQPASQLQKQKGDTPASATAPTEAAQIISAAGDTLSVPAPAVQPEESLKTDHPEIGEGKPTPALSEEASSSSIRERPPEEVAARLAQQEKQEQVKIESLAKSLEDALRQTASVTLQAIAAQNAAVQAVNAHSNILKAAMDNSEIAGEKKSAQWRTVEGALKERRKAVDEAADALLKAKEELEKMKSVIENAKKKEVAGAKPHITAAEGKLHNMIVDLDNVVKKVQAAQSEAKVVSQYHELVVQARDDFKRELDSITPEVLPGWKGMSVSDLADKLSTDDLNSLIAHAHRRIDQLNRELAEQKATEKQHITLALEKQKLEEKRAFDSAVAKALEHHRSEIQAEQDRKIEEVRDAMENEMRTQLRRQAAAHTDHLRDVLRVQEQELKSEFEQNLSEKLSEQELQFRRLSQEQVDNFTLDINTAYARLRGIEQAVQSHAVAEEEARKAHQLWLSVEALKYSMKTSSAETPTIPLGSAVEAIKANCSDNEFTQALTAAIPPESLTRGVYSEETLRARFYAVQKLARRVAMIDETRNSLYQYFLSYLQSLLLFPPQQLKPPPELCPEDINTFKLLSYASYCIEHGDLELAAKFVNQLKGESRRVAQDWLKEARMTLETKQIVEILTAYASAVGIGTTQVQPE
inactive: [1] -0.042 | [2] -0.152 | [3] 0.046 | [4] -0.115 | [5] -0.003 | [6] -0.075 | [7] -0.019 | [8] -0.087 | [9] -0.034 | [10] -0.031

KDM1A isoform 2 (UniProt O60341)
inactive: [1] -0.047 | [2] -0.036 | [3] 0.018 | [4] -0.011 | [5] 0.025 | [6] 0.014 | [7] 0.049 | [8] 0.061 | [9] -0.028 | [10] -0.057

KPNA4 (UniProt O00629)
inactive: [1] 0.004 | [2] -0.003 | [3] 0.024 | [4] -0.073 | [5] 0.03 | [6] -0.032 | [7] -0.014 | [8] 0.014 | [9] -0.046 | [10] 0.037
